In the library only some 1.2% were active in any assay of this set; here they are far more common.
RGS16-Gao HTS: RGS16-Galphao interaction regulator (human) | AID 1441 | bead-based flow cytometry RGS16-Galphao binding, fluorescence; actives lie on both sides | O15492+P09471 | actives 0.38% (n = 220,000) | binding response (% of control), % at 10 µM;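 note: Galphao activated by GDP with aluminum fluoride before binding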
RGS8-Gao: human RGS8-Galphao interaction regulation; P09471; multiplexed bead flow cytometry, RGS8-Galphao binding; actives lie on both sides; response (percent of control binding), % at 10 µM; actives 0.34% (n = 220,000); AID 1423; in the data active = response below about 60% or above about 140%; inactive = in between;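 note: Galphao activated as the GDP aluminium fluoride complex binding bead-coupled RGS8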
Target sequence (P09471 whole entry, looked up): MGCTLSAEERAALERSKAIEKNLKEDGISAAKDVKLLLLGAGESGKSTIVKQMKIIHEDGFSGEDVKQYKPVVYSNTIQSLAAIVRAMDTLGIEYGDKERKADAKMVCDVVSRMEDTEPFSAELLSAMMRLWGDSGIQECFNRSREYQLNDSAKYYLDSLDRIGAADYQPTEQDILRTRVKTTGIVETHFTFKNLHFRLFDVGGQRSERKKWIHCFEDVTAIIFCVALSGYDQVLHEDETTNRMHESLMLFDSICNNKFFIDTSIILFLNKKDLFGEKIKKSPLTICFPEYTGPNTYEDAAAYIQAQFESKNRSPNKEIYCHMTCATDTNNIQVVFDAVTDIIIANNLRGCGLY
RGS7-Gao reg: modulates binding of RGS7 to human Galphao. P09471. Multiplexed bead flow cytometry; actives lie on both sides. binding response (% of control), % at 10 µM. actives 0.35% (n = 220,000); in the data active = binding response below about 49% or above about 150%; inconclusive = no clear call, values can overlap the other calls; inactive = in between;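 note: fluorescent Galphao held in activated GDP-AlF4 state binding bead-coupled RGS7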
RGS4-Gao reg: human RGS4-Galphao interaction regulation; P09471; Multiplexed bead flow cytometry, RGS4-Galphao binding; actives lie on both sides; binding response (% of control), % at 10 µM; actives 0.33% (n = 220,000); AID 1415; in the data active = binding response below about 49% or above about 150%; inactive = in between;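 note: fluorescent Galphao activated with aluminum fluoride binding bead-coupled RGS4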
Avidin fluor: compound fluoresces at 488/530 nm on avidin beads; compound fluorescence 488/530 nm, flow cytometry; stronger effect = higher value; fluorescence (KMESF) at 10 µM; actives 0.38% (n = 220,000); in the data active = fluorescence above about 47
GSH bead fluor: compound fluoresces at 488/530 nm on GSH beads | actives 0.25% (n = 190,000) | GSH beads flow cytometry, compound fluorescence 488/530 nm; stronger effect = higher value | AID 1776 | fluorescence (KMESF) at 10 µM; in the data active = fluorescence above about 89;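 note: glutathione beads carrying GST-tagged Bcl family fusion proteins plus one bare bead set; values are compound well signal with DMSO vehicle wells as background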
RGS-Gao: regulators of human RGS4-Galphao interaction; shares compounds with RGS16-Gao HTS; multiplexed bead flow cytometry, RGS–Galpha-o binding; RGS4–Galpha-o binding response, % at 10 µM; actives 99% (n = 1,600);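 note: fluorescently labeled Galpha-o bound to GDP with aluminium fluoride binding biotinylated RGS beads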
Biotin-avidin: biotin-avidin bead binding disruption counter-screen. shares compounds with RGS16-Gao HTS. streptavidin beads, fluorescein-biotin binding, flow cytometry. inhibition, % at 10 µM. 1,700 tested, under 10 active;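 active = inhibition above 50%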;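 note: median green fluorescence of gated singlet beads compared with DMSO control wells; 0% = DMSO wells and 100% = complete loss of bead fluorescence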
RGS8-Gao confirm: confirmation of regulators of human RGS8-Galphao interaction; shares compounds with RGS16-Gao HTS; bead-based flow cytometry RGS8-Galphao binding, fluorescence; actives lie on both sides; binding response (% of control), % at 10 µM; actives 3% (n = 1,700); AID 1836; in the data active = binding response below about 72% or above about 130%; inactive = in between;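 note: Galphao activated as GDP AlF4 complex before binding bead RGS8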
RGS7-Gao confirm: RGS7-Galphao interaction regulation, single point confirmation; AID 1837; response (percent of control binding), % at 10 µM; actives 7.8% (n = 1,700); shares compounds with RGS16-Gao HTS; bead-based flow cytometry RGS7-Galphao binding; actives lie on both sides; in the data active = response below about 75% or above about 130%; inactive = in between;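 note: fluorescent Galphao activated with GDP and aluminum fluoride binding bead-coupled RGS7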
RGS16-Gao conf: RGS16-Galphao interaction regulation, single point confirmation; shares compounds with RGS16-Gao HTS; bead-based flow cytometry, RGS16-Galphao binding; actives lie on both sides; response (% of control binding), % at 10 µM; actives 4% (n = 1,700); in the data active = response below about 74% or above about 130%; inactive = in between;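 note: Galphao activated as the GDP aluminium fluoride complex binding bead-coupled RGS16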
RGS4-Gao confirm: RGS4-Galphao interaction regulation, single point confirmation. shares compounds with RGS16-Gao HTS. actives 4% (n = 1,700). RGS4-Galphao binding, multiplexed bead flow cytometry; actives lie on both sides. binding response (% of control), % at 10 µM; in the data active = binding response below about 74% or above about 130%; inactive = in between
RGS19-Gao single: confirmation of regulators of human RGS19-Galphao interaction; shares compounds with RGS16-Gao HTS; bead-based flow cytometry RGS19-Galphao binding; actives lie on both sides; actives 5% (n = 1,700); response (percent of control binding), % at 10 µM; in the data active = response below about 50% or above about 160%; inactive = in between;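 note: 100% = no compound control and 0% = blank background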
Target sequence (P09471 whole entry, looked up): as above
Target sequence (P49795 whole entry, looked up): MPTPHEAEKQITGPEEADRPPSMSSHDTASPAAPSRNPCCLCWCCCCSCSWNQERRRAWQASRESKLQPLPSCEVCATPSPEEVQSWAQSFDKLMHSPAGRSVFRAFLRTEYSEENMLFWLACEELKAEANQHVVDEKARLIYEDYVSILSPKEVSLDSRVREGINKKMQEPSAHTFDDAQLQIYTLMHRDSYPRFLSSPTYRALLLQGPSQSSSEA
Active calls of the source: *; i = inactive; ? = inconclusive; . = no result given; + = active, no number; [ ] = remark or other dose. Unless noted, the rule behind the calls is not given here.

SMILES	RGS16-Gao HTS	RGS8-Gao	RGS7-Gao reg	RGS4-Gao reg	Avidin fluor	GSH bead fluor	Biotin-avidin	RGS8-Gao confirm	RGS7-Gao confirm	RGS16-Gao conf	RGS4-Gao confirm	RGS19-Gao single	others
Cc1ccc(C2CC(c3ccccc3)=NN2C(=S)Nc2ccccc2)o1 (centres undefined)	-19.6*	11.1*	-7.6*	-30.8*	-1	11	1.1	94.5	99.6	97.5	97.8	97.1
CC1Cc2cc(/C(O)=C3/C(=O)C(=O)N(CC4CCCO4)C3c3ccco3)ccc2O1 (centres undefined)	107.2	100.7	186.4*[activator]	115.4	110*	24	-0.9	102.5	90.6	102.1	98.2	113.9	RGS-Gao=115.4*
O=C(O)C1CCCN1S(=O)(=O)c1ccc2[nH]c(=O)c(=O)[nH]c2c1 (centres undefined)	160.8	133.4	144.2	157.6*[activator]	22	33	0.7	101.6	102.0	99.6	101.9	79.3
O=S1(=O)CC(O)C(N=Nc2c(O)n(Cc3ccccc3)c3ccccc23)C1 (centres undefined)	103.9	99.9	?	100.0	5	.	.	.	.	.	.	.
CCSC(C)CC1CC(=O)CC(=O)C1 (centres undefined)	.	.	.	.	.	41	3.0	96.4	101.0	98.5	99.7	88.1
COc1ccccc1NC(=O)C(=N\O)/C(C)=N/O	105.2	101.2	98.7	100.0	2	7	.	.	.	.	.	.
Cc1ccc(NC(=O)CSc2nc3ccccc3c(=O)n2CCCN2CCCCC2)cc1Cl	300.3	148.8*[activator]	121.2	114.8	9	5	0.7	100.6	61.5*	86.6	71.5*	71.8	RGS-Gao=114.8*
Cc1cc(C)c2c(=O)n(CC(=O)N3CCC(N4CCCCC4)CC3)sc2n1	64.1	82.4	117.0	92.4	3	16	.	.	.	.	.	.
COc1ccc(C(=O)NC(=S)Nc2ccc3oc(=O)ccc3c2)cc1OC	243.5*[activator]	137.7	116.1	121.5	4	18	-1.6	105.9	107.6	107.4	108.4	105.5	RGS-Gao=121.5*
COc1cc(C2CC(=O)N(CC(=O)NCC3CCCO3)c3ccccc3S2)cc(OC)c1OC (centres undefined)	101.5	100.9	97.1	99.2	11	23	.	.	.	.	.	.
CC12c3ccccc3C(c3ccccc31)C1C(=O)N(c3cccnc3)C(=O)C12 (centres undefined)	102.3	102.6	102.5	103.8	16	16	.	.	.	.	.	.
COc1cc(/C=N/N(C)c2ccccc2)ccc1O	100.8	99.8	98.3	98.3	8	4	.	.	.	.	.	.
O=C(Nc1ccccc1)C1=C[C@@H](c2coc3ccccc3c2=O)C[C@@H](OCCCCO)O1	89.1	94.8	91.3	93.7	4	19	.	.	.	.	.	.
C=C(C)CCC1(C)NC(=O)N(c2ccccc2)N1 (centres undefined)	52.0	78.8	?	41.3*	1	.	-0.5	96.9	95.3	96.3	96.1	93.3
Cc1nnc(N)s1	105.2	103.5	?	103.6	8	.	.	.	.	.	.	.
CCC(C)(C)n1nnnc1CN1CCSCC1	-49.0	125.3	129.4	158.4*[activator]	2	34	2.3	102.0	103.5	100.5	102.7	96.5
CC(C)[C@H](NC(=O)[C@@H]1Cc2ccccc2CN1C(=O)OC(C)(C)C)C(=O)NCC1CCC(C(=O)O)CC1 (some centres undefined)	101.6	100.2	?	94.0	17	.	.	.	.	.	.	.
CCCCOc1ccc(C2=NNC(=O)CC2)cc1	103.2	98.3	99.7	100.0	11	13	.	.	.	.	.	.
Cc1ccc(NC(=O)/C=C\C(=O)NCC(=O)O)cc1	86.7	94.5	98.8	91.0	9	13	.	.	.	.	.	.
CCOc1ccc(C(=O)Nc2ccccc2N2CCCC2)cc1	115.3	113.5	117.4	116.4	6	27	.	.	.	.	.	.
CC(C)n1c(O)c(N=NC(=O)C2COc3ccccc3O2)c2ccccc21 (centres undefined)	99.5	102.6	98.9	98.9	11	15	.	.	.	.	.	.
O=C(CN1CCN(C(=O)c2ccco2)CC1)Nc1ccc2c(c1)OCCO2	108.5	98.6	178.4*[activator]	121.8	223*	36	0.3	96.7	94.5	95.3	99.3	98.1	RGS-Gao=121.8*
CC(C)(C)NC(=O)c1cccc(NC(=O)c2ccc(NC(=O)c3ccco3)cc2)c1	99.7	100.9	101.7	98.7	10	29	.	.	.	.	.	.
OCCN(Cc1ccccc1)Cc1ccc(C(F)(F)F)cc1	101.7	100.4	98.3	101.6	25	25	.	.	.	.	.	.
O=C(CNC(=O)c1ccccc1)Nc1cccc(C(F)(F)F)c1	+[activator]	193.1*[activator]	845.4*[activator]	762.3*[activator]	560*	211*	2.9	94.6	72.2*	84.8	83.0	63.7
SMILES	RGS16-Gao HTS	RGS8-Gao	RGS7-Gao reg	RGS4-Gao reg	Avidin fluor	GSH bead fluor	Biotin-avidin	RGS8-Gao confirm	RGS7-Gao confirm	RGS16-Gao conf	RGS4-Gao confirm	RGS19-Gao single	others
N#Cc1c(-c2ccccc2)nc(SCC(=O)N(c2ccccc2)c2ccccc2)[nH]c1=O	6.4	49.7*	51.1	76.7	3	20	1.3	104.5	101.5	103.6	100.0	108.2	RGS-Gao=76.7*
Cc1onc(-c2ccccc2Cl)c1C(=O)Nc1ncn[nH]1	-1.7*	71.6	86.7	85.8	6	5	1.5	98.5	81.9	98.3	89.0	81.4	RGS-Gao=85.8*
COc1ccc(C2CC(c3ccc(Br)cc3)Nc3nc(N)nn32)cc1 (centres undefined)	105.7	101.7	99.5	103.5	13	20	.	.	.	.	.	.
COc1cc(NC(=O)C(=O)NCCN2CCNCC2)c(OC)cc1Cl	100.4	99.4	101.5	101.0	9	24	.	.	.	.	.	.
O=C(COc1ccccc1)NC(=S)Nc1ccc(Br)cn1	102.9	104.0	?	100.3	6	.	.	.	.	.	.	.
CCC(=O)Nc1sc2c(c1C(N)=O)CCC2	-7.4*	11.6*	7.2*	15.7*	-2	22	-0.6	107.3	102.2	108.2	100.7	106.6
CCN(CC)CCCNC(=O)C1c2ccccc2C(=O)N(CCOC)C1c1ccc(F)cc1 (centres undefined)	101.1	100.5	?	102.2	9	15	.	.	.	.	.	.
